Source: PubChem BioAssay
Hits are enriched below; roughly 11% of the tested compounds scored in any of these assays.
G9a inh: G9a (human) methyltransferase inhibition. Q96KQ7. G9a H3K9 monomethylation, AlphaScreen, 2 h. Potency, µM (highest dose often 102 µM), inactives show top-dose activity, negative = inhibition, usual class: inhibitors. actives 8.8% (n = 350,000). AID 504332; note: % is set by controls: 0 for no effect and ±100 for the full control effect; nearly all actives have a fitted effect of over 75% in size
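Compounds were preincubated with 20 nM G9a for 15 min, after which biotinylated H3K9 peptide (500 nM) and SAM (20 uM) started a 2 h room-temperature reaction. Monomethylated product was quantified by antibody-based AlphaScreen chemiluminescence.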
BAZ2B block: BAZ2B (human) inhibition. AlphaScreen BAZ2B-H3K14Ac peptide displacement. Potency, µM (series often up to 114 µM), for inactives: at the top dose activity change, negative = inhibition, actives largely listed as inhibitors. AID 504333. actives 4.4% (n = 360,000); note: % is set by controls: 0 for no effect and ±100 for the full control effect; nearly all actives have a fitted effect of over 60% in size
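BAZ2B (50 nM) with biotin-H3(5-23)K14Ac peptide (50 nM) in PBS pH 7.4, 0.01% Tween-20, preformed 30 min, then compound 30 min at room temperature; top concentration 110uM. AlphaScreen streptavidin donor/nickel chelate acceptor beads (10 ug/mL final), 20 min dark, signal read.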
HP1b binding inh: inhibitors of HP1-beta chromodomain binding to methylated histone tails; P83916; AlphaScreen HP1-beta / biotin-H3K9me3 peptide binding; Potency, µM (highest dose often 114 µM), for the others: at the top dose activity change, negative = inhibition, hits mostly inhibitors; actives 0.56% (n = 390,000); note: nearly all actives have a fitted effect of over 70% in size
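AlphaScreen: HP1-beta (50 nM) preformed 30 min with biotin-H3(1-18)K9me3 peptide (50 nM) in PBS pH 7.4, 0.01% Tween-20. Compound added for 30 min at RT, then streptavidin donor/nickel chelate acceptor beads (10 ug/mL) for 30 min.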
JMJD2A Tudor: JMJD2A Tudor domain (human) inhibition; O75164; AlphaScreen JMJD2A-Tudor / H3K4me3 peptide binding; Potency, µM (highest dose often 114 µM), without a hit: at the top dose activity change, negative = inhibition, usual class: inhibitors; actives 4.4% (n = 390,000); AID 504339; note: % is set by controls: 0 for no effect and ±100 for the full control effect; nearly all actives have a fitted effect of over 50% in size
L3MBTL1 block: inhibitors of human L3MBTL1. Q9Y468. AlphaScreen L3MBTL1–H3K9me1 peptide binding. Potency, µM (titrated, usually from 57.1 µM), for the others: at the top dose activity, negative = inhibition, most hits filed as inhibitors. actives 0.66% (n = 230,000); note: % is set by controls: 0 for no effect and ±100 for the full control effect; nearly all actives have a fitted effect of over 60% in size
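Displacement of a biotinylated histone H3(1-15) peptide monomethylated at Lys9 (75 nM) from L3MBTL1 (50 nM) was measured by AlphaScreen after a 30 min room-temperature compound incubation; cefsulodin titration served as intraplate control.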
Numbers without * were called inactive; ! = a repeat was not active; [ ] = remark or other dose. Calls come from the whole dose curve; as a rule, active = well fitted inhibition curve with a large enough effect; inconclusive = small, poorly fitted or top-dose-only effect; inactive = no such curve, though single readings can be large or run the other way. Potency is the fitted concentration of half-maximal effect.

What do the screens show for `CC(=O)c1ccc2c(c1)N(CCCN1CCC(CCO)CC1)c1ccccc1S2`?
G9a inh: -10%[59 µM]; BAZ2B block: 4%; HP1b binding inh: -4%; JMJD2A Tudor: -35%; L3MBTL1 block: -3%

What do the screens show for `COCCNC(=O)C(OC(=O)c1cc2oc(C)cc2n1C)C(C)C` (centres undefined)?
G9a inh: inconclusive; BAZ2B block: 79µM*; HP1b binding inh: 24%; JMJD2A Tudor: -15%; L3MBTL1 block: -7%

How did CNC(=O)C1C(=S)NC(N)=C(C#N)C1c1ccccc1 (centres undefined) do in these assays?
G9a inh: 13µM*; BAZ2B block: -11%; HP1b binding inh: -19%; JMJD2A Tudor: 25µM*

Results for O=C(NCCc1ccc(Cl)cc1)C1CCN(Cc2cc3ccccc3n2Cc2ccccc2)CC1 ?
G9a inh: 10%[59 µM]; BAZ2B block: -20%; HP1b binding inh: 33%; JMJD2A Tudor: -21%

What do the screens show for `CC(=O)N1CCc2c(sc3c2c(=O)n(-c2ccccc2)c(=O)n3CC(=O)Nc2cccc(C)c2)C1`?
G9a inh: 0%[59 µM]; BAZ2B block: -1%; HP1b binding inh: 18%; JMJD2A Tudor: -19%

How did COc1ccc(C2(C(=O)O)CCCC2)cc1 do in these assays?
G9a inh: -23%[12.7 µM]; BAZ2B block: -7%; HP1b binding inh: 22%; JMJD2A Tudor: -29%

Results for Oc1c(Cl)cc(Cl)c2c1NCCC2 ?
G9a inh: inconclusive; BAZ2B block: inconclusive; HP1b binding inh: 50µM*; JMJD2A Tudor: 56µM*; L3MBTL1 block: -6%

How did O=[N+]([O-])c1cccc(CN2CCC(Cc3ccccc3)CC2)c1 do in these assays?
G9a inh: 35µM*; BAZ2B block: 50µM*; HP1b binding inh: inconclusive; JMJD2A Tudor: 1.6µM*; L3MBTL1 block: -8%

What do the screens show for `CCOc1ccc(CNC(=O)c2cnc3sc(N4CCC(C)CC4)nn3c2=O)cc1OC`?
G9a inh: -4%[59 µM]; BAZ2B block: -2%; HP1b binding inh: 13%; JMJD2A Tudor: -2%

What do the screens show for `CC(C)Cc1nnc(NC(=O)CN2C(=O)NC3(CC(C)CC(C)(C)C3)C2=O)s1` (centres undefined)?
G9a inh: 45µM*; BAZ2B block: 2%; HP1b binding inh: 24%; JMJD2A Tudor: -11%; L3MBTL1 block: 7%

What do the screens show for `CCc1ccc(C2C(C(=O)Nc3ccc(Cl)cc3)=C(C)Nc3ncnn32)cc1` (centres undefined)?
G9a inh: 1%[59 µM]; BAZ2B block: -13%; HP1b binding inh: 23%; JMJD2A Tudor: -16%

How did CC(=O)Nc1ccc(N2C(=O)CC(N3CC(C)OC(C)C3)C2=O)cc1 (centres undefined) do in these assays?
G9a inh: 22µM*; BAZ2B block: 8%; HP1b binding inh: 53%; JMJD2A Tudor: -13%; L3MBTL1 block: 0%

How did COc1ccc(C)cc1NC(=O)C1CCCN1C(=O)OCc1ccccc1 (centres undefined) do in these assays?
G9a inh: 7%[59 µM]; BAZ2B block: -2%; HP1b binding inh: 41%; JMJD2A Tudor: 9%; L3MBTL1 block: -2%

Results for CCC(=O)N1c2ccc(S(=O)(=O)N3CCCCCC3)cc2CC1C (centres undefined) ?
G9a inh: 5%[59 µM]; HP1b binding inh: 20%; JMJD2A Tudor: -11%

Results for O=C1CCC(C(=O)N2CCSCC2)CN1Cc1cccc(C(F)(F)F)c1 (centres undefined) ?
BAZ2B block: 4%; HP1b binding inh: 18%; JMJD2A Tudor: 1%

Results for O=C(NCc1ccc(F)cc1)c1ccc2c(c1)nc1n2CCCCC1 ?
G9a inh: 17%[59 µM]; BAZ2B block: 10%; HP1b binding inh: 24%[57 µM]; JMJD2A Tudor: -20%

Results for COc1ccc(CN2CCN(S(=O)(=O)c3ccc(F)cc3)CC2)cc1OC ?
G9a inh: 10µM*; BAZ2B block: 32µM*; HP1b binding inh: inconclusive; JMJD2A Tudor: 3.2µM*; L3MBTL1 block: -9%

Results for CC(C)CN1C(=O)C(=O)N(CC(=O)c2ccc3c(c2)CCCC3)C1=O ?
G9a inh: inconclusive; BAZ2B block: 11%; HP1b binding inh: 30%; JMJD2A Tudor: -21%; L3MBTL1 block: 11%

Results for COc1cccc(/C=N/Nc2ncc(C)c(=O)[nH]2)c1OC ?
G9a inh: 32µM*; BAZ2B block: -2%; HP1b binding inh: 24%; JMJD2A Tudor: -9%

Results for Cc1ccc(-c2nnc(Nc3ccc(Br)cc3)c3ccccc23)cc1S(=O)(=O)NCC1CCCO1 (centres undefined) ?
G9a inh: -1%[59 µM]; BAZ2B block: 0%; HP1b binding inh: 8%; JMJD2A Tudor: -23%

How did Cc1c(NC(=O)c2cc(-c3ccc(F)cc3)on2)c(=O)n(-c2ccccc2)n1C do in these assays?
G9a inh: -8%[59 µM]; BAZ2B block: 1%; HP1b binding inh: 4%; JMJD2A Tudor: 79µM*!

How did CCc1ccc(-n2nnc(-c3nc(-c4ccc(C)cc4)no3)c2N)cc1 do in these assays?
G9a inh: -9%[59 µM]; BAZ2B block: -32%; HP1b binding inh: 21%; JMJD2A Tudor: -14%

How did c1ccc2oc(C3=NNC(=NC4CC4)SC3)cc2c1 do in these assays?
G9a inh: 11µM*; BAZ2B block: inconclusive; HP1b binding inh: -12%; JMJD2A Tudor: inconclusive; L3MBTL1 block: -19%

Results for N#Cc1ccc(/C=C/C(=O)c2ccco2)cc1 ?
G9a inh: 14µM*; BAZ2B block: -3%; HP1b binding inh: 32%; JMJD2A Tudor: -1%; L3MBTL1 block: -21%

How did CCN1CCN(C(=O)c2cc(S(=O)(=O)Nc3ccc(S(C)(=O)=O)cc3)ccc2Cl)CC1 do in these assays?
G9a inh: 50µM*; BAZ2B block: -23%; HP1b binding inh: 26%; JMJD2A Tudor: -8%; L3MBTL1 block: 5%

What do the screens show for `O=CNc1c(Cl)cc2c(c1Cl)Cc1cc([N+](=O)[O-])ccc1-2`?
HP1b binding inh: 37%; JMJD2A Tudor: -5%

What do the screens show for `COC(=O)c1ccccc1S(=O)(=O)Nc1cc(=O)c2ccccc2[nH]1`?
JMJD2A Tudor: -30%

Results for O=C(Nc1ccc2oc(-c3cccnc3)nc2c1)c1ccc2c(c1)OCCO2 ?
G9a inh: 14µM*; BAZ2B block: 79µM*; HP1b binding inh: -3%; JMJD2A Tudor: 89µM*; L3MBTL1 block: -2%

How did Nc1nnnn1/N=C\c1ccc(Cl)c([N+](=O)[O-])c1 do in these assays?
G9a inh: 40%[0.0925 µM]; BAZ2B block: 3%; HP1b binding inh: 58%; JMJD2A Tudor: -15%; L3MBTL1 block: 5%

Results for O=C(Nc1cccnc1)c1cc(-c2cccc(Cl)c2)on1 ?
G9a inh: 10%; BAZ2B block: 4%; HP1b binding inh: 3%; JMJD2A Tudor: 25µM*!

What do the screens show for `CCN1CCN(C(=O)c2ccccc2NC(=O)c2ccc(Cl)cc2)CC1`?
G9a inh: 45µM*; BAZ2B block: -8%; HP1b binding inh: 7%; JMJD2A Tudor: -14%
